Out of some 370,000 compounds screened, about 3,100 (0.84%) were called active. What follows is part of a selection rich in actives, with near analogues and random picks from the rest. Unmarked numbers belong to inactive results.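 How the source made its calls: active means inhibition above the mean of compounds lying between control limits plus 3 SD, set per campaign (cut at about 8.5% in these data); inactive means the rest.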

Usually inhibition stands for the change of the read-out against control, counted positive when it falls.

The target of this assay is Disintegrin and metalloproteinase domain-containing protein 17 (Homo sapiens) (UniProt P78536). Briefly: ADAM17 inhibitors, primary screen, biochemical, QFRET (AID 720648).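 Further: 0% = DMSO-only wells as the low control.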 The note with it: recombinant ADAM17, EDANS/DABCYL FRET peptide cleavage; at 6.95 µM; hits give high values.
Sequence of Disintegrin and metalloproteinase domain-containing protein 17 (Homo sapiens) (P78536 215-824 limits assumed): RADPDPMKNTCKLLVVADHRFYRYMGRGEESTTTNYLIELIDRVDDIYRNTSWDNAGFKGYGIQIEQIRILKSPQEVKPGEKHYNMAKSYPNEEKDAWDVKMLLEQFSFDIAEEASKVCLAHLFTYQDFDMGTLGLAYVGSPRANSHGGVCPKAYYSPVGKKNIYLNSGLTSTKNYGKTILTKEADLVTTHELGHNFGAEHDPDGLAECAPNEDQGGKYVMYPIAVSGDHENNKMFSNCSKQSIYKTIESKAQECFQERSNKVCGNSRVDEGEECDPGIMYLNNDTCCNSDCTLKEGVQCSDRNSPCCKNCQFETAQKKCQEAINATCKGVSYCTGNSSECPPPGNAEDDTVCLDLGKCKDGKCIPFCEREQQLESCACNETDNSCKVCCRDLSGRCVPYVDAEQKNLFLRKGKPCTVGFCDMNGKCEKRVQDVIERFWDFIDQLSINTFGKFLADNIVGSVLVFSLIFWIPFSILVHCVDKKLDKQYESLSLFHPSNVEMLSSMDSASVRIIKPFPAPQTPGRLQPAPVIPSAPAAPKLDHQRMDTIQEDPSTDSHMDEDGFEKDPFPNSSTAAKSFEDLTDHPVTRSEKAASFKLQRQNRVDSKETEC
Regarding `Cc1ccccc1CN1CCCCC(NC(=O)c2cccc(C#N)c2)C1=O` (stereo not drawn), the inhibition was -3.86%. As for `O=C(CCCCCN1C(=O)C2C3C=CC(C3)C2C1=O)Nc1ccccc1` (stereo not drawn), the inhibition was 4.34%.

With `COC(=O)[C@]12C[C@H](CC(=O)NCCCN3CCCC3=O)C(=O)N(CCc3ccc(OC)c(OC)c3)C1=C[C@H](COCc1ccccc1)O[C@@H]2C`, the inhibition is -6.14%.

With `O=C(CCl)NC1CCCCN(Cc2cccc(C(F)(F)F)c2)C1=O` (stereo not drawn), the inhibition is -6.37%.

Consider `CCOc1ccc(-n2c(SCC(=O)Nc3cc(C)c(NC(=O)c4ccccc4)cc3OC)nnc2-c2cccc(Cl)c2)cc1`, for which the inhibition is 6.75%. Turning to `O=C(OCC#CCSc1nnc(-c2ccco2)o1)c1ccc(F)cc1`, the inhibition is -3.45%. For the compound `CC(C)Oc1ccc(C2NC(=O)NC2=O)cc1` (stereo not drawn), the inhibition is -3.2%.

For the compound `CCOC(=O)[C@@]12CCC3=C1N(CCC3)C(=O)[C@H](CC(=O)N1CCN(C(=O)c3ccco3)CC1)C2`, the inhibition is -6.34%. As for `CCCCCCCCNS(=O)(=O)/C=C/c1cc(C)ccc1CNC(=O)OC(C)(C)C`, the figure is -2.49%; as for `FC(F)(F)c1cccc(NC(=S)OC2CCC23CCC(c2ccccc2)CC3)c1` (stereo not drawn), 4.59%; as for `O=C(OCc1ccc(-c2ccccc2)cc1)c1cccc(O)c1`, 9.14% (active). On to `O=C(CSc1nc2ccccc2o1)N/N=C/c1ccccc1C(=O)O`, for which the inhibition was -4.58%. In the case of `CCOC(=O)[C@]12CCCC3=C1N(CCC3)C(=O)[C@@H](CC(=O)N1CCSCC1)C2`, the inhibition is 0.18%. As for `C=CCN(C)CC#Cc1ccccc1`, the figure is 4%; as for `CCC[C@H]1C(=O)CC[C@@]23CCCN2C(=O)CCC[C@@H]13`, -0.61%; as for `CC(C)N(C(=O)[C@H]1C[C@H](CC(=O)NCCC2=CCCCC2)C(=O)N2CCc3c([nH]c4cc(CCC(=O)N(C)C)ccc34)[C@]12C)C(C)C`, -3.26%.

As for `N#CCCN(C(=O)COC(=O)C1CCN(c2ccc(C(F)(F)F)cn2)CC1)c1ccc(F)cc1`, the inhibition was -2.71%.

For the compound `CCSc1nnc(SCC(=O)NNC(=O)c2ccccc2F)s1`, the inhibition is -2.03%. To `CC(C)(C)OC(=O)NCCc1ccccc1/C=C/S(=O)(=O)NCc1ccc(F)cc1` belongs 1.57%.

As for `O=C(NN1C(=O)C2C3C=CC(O3)C2C1=O)c1ccccc1` (stereo not drawn), the inhibition was 0.75%. For `CCn1c(=O)n2n(c1=O)[C@@]1(C=C3CCCC[C@H]32)N=C(NC(=O)c2ccccc2)N(Cc2ccccc2)[C@H]1Cc1ccccc1`, the inhibition was 5.91%. As for `Nn1c(SCC(=O)N2c3ccccc3Sc3ccccc32)nnc1-c1n[nH]c2c1CCC2`, the figure is 5.84%; as for `COc1cc(NC(=O)CCS(=O)(=O)c2ccc3c(c2)oc(=O)n3C)cc(OC)c1`, 8.71% (active). Turning to `O=C(CSc1nc(-c2ccccc2)cs1)Nc1cccc([N+](=O)[O-])c1`, the inhibition was 8.67% (active). To `COc1cccc(NS(=O)(=O)c2ccc(-c3coc(C)n3)cc2)c1` belongs 0.72%.

Consider `COc1ccc(Cn2cc(CN3CCS(=O)(=O)N(Cc4ccc(-c5cccc(Cl)c5)cc4)C(C)C3=O)nn2)cc1` (stereo not drawn), for which the inhibition was 10% (active). For `Cc1cccc(OCCCC(=O)Nc2ccc(S(=O)(=O)N3CCCC3)cc2)c1`, the inhibition is 3.89%.

Turning to `COc1ccc(C(=O)C2CCCN(C(=O)c3cnsn3)C2)c(C)c1` (stereo not drawn), the inhibition was -4.24%. For `Cn1nc(C(F)(F)F)c2cc(NC(=O)OCC(C)(C)C)sc21`, the inhibition was 8.91% (active). To `Cn1nc(C(F)(F)F)c(-c2ccc(F)cc2)c1NC(=O)CSCC(=O)O` belongs -2.02%; to `Cc1ccc(C(=O)NCC(=O)O)s1`, 3.71%; to `O=C1[C@H]2[C@@H](c3ccc(C(F)(F)F)cc3)N[C@]3(CCCN(Cc4ccc(Cl)cc4)C3=O)[C@H]2C(=O)N1Cc1ccccc1`, 6.3%.

Turning to `CCn1c(SCC(C)=O)nc2sc3c(c2c1=O)CCCC3`, the inhibition was -1.68%. Take `COc1ccc(N2C(=O)C(CC(=O)Nc3ccccc3)N(Cc3ccc(OC)c(OC)c3)C2=O)cc1` (stereo not drawn): the inhibition was -0.55%. `C=CCN(Cc1ccc2c(c1)OCO2)C(C#CC1CC1)C(C)(C)C` (stereo not drawn): the inhibition was -5.97%. With `Cc1cc(NS(=O)(=O)c2ccc(NC(=O)CSc3nnc(SCc4ccc(F)cc4)s3)cc2)nc(C)n1`, the inhibition was 2.06%.

As to `C=CC(COCc1ccccc1)N(CC(=O)OC)S(=O)(=O)c1cc(Br)ccc1OC` (stereo not drawn), the inhibition was 9.3% (active). To `NC(c1csc(NC(=O)Nc2cccc(C(F)(F)F)c2)n1)C1CCCCC1` (stereo not drawn) belongs 3.01%. As for `O=C(COC(=O)CCc1nc2ccccc2c(=O)[nH]1)Nc1ccc(N2CCOCC2)cc1`, the figure is -2.52%. To `Cc1ccc(C)c(-n2c(SCC(=O)O)nc3sc4c(c3c2=O)CCCC4)c1` belongs 0.43%; to `COc1ccc(C2C(C#N)=C(N)Oc3n[nH]c(C)c32)cc1CN1CCN(c2ccc(F)cc2)CC1` (stereo not drawn), 0.41%; to `CCCCCC(=O)N1C[C@H](O)[C@@H](n2cc(COC(=O)c3ccccc3)nn2)C[C@@H]1c1ccc(C)cc1`, 8.64% (active). `COc1ccc(CC(N)c2csc(NC(=O)NC(c3ccccc3)c3ccccc3)n2)cc1` (stereo not drawn): the inhibition is 8.79% (active). As for `N[C@@H](Cc1ccccc1)C(=O)N1CCC[C@@H]1C(=O)N1CCC2CCN(S(=O)(=O)c3ccccc3)CC21` (stereo partly drawn), the figure is -3.15%; as for `O=C(CSc1nnc(COc2ccccc2)n1-c1ccc(Cl)cc1)Nc1ccc2c(c1)OCO2`, 1.36%; as for `CC(=O)OCCN1CCCC12CCC(c1ccccc1)CC2` (stereo not drawn), -1.85%.

Take `Cc1ccc(-n2c(Cc3cccs3)nnc2SCC(=O)OC(C)C)cc1`: the inhibition was -0.84%. As for `O=C(COC(=O)c1ccccc1)Nc1ccccc1Sc1ccccc1`, the figure is 9.99% (active); as for `CCN1C(=O)[C@H]2[C@@H](c3ccc(C(F)(F)F)cc3)N[C@]3(CCCN(Cc4ccc(Br)cc4)C3=O)[C@H]2C1=O`, 0.02%.

With `O=C(CC(=O)N/N=C\c1cccc(Cl)c1Cl)NCc1ccccc1`, the inhibition is -1.85%. To `COC(=O)[C@H](C(C)C)N1CCc2nnn(Cc3ccc(C)cc3)c2-c2ccccc2S1(=O)=O` belongs 2.97%; to `C=CCN1C(=O)[C@H](CC(=O)N2CCN(C(=O)OCC)CC2)[C@@]2(C(=O)OCC)CCCC=C12`, -4.33%.

Regarding `CC(C)(C)c1ccc(CSc2nnc(-c3cccs3)o2)cc1`, the inhibition is -1.78%. Regarding `O=C(CSc1nnc(SCc2ccc(Cl)cc2)s1)N/N=C/c1ccccc1Cl`, the inhibition is 0.99%. With `COc1ccc(S(=O)(=O)N2CCN(C(C)C(=O)Nc3ccc(C(C)C)cc3)CC2)cc1` (stereo not drawn), the inhibition was 12.4% (active).

Regarding `CC(C)(C)OC(=O)NCc1cc(F)ccc1/C=C/S(=O)(=O)NCCc1ccccc1`, the inhibition is 4.18%.

As for `COc1cccc(/C=N/NC(=O)c2cccc([N+](=O)[O-])c2)c1OS(=O)(=O)c1ccc(C)cc1`, the inhibition is 9.36% (active). To `COc1cc(C2C(C(=O)c3ccco3)=C(O)C(=O)N2c2cc(C)on2)ccc1OCc1ccccc1` (stereo not drawn) belongs -1.07%.

For the origin of these results see PubChem BioAssay AID720648 (The Scripps Research Institute Molecular Screening Center, 2013).
